The text below walks through data of PubChem BioAssay AID602144 (Vanderbilt Specialized Chemistry Center, 2011).

“And” between values parts separate entries of the source, which are not always exact repeats. Identical values can stand only once. A number with no mark means an inactive call. The source made the active and inactive calls. No stated cut-off is given here; in the data, active means remaining activity below about 50%; inactive means the rest.

This experiment deals with Phospholipase D1 (Homo sapiens) (UniProt Q13393). Kind of experiment: cellular phospholipase D1 activity inhibition – Calu-1 cells, single concentration (AID 602144).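 Further: tested at 200 nM.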 The conditions noted are these: cellular PLD1 activity, stronger effect = lower value.
Phospholipase D1 (Homo sapiens), sequence (Q13393 whole entry, looked up): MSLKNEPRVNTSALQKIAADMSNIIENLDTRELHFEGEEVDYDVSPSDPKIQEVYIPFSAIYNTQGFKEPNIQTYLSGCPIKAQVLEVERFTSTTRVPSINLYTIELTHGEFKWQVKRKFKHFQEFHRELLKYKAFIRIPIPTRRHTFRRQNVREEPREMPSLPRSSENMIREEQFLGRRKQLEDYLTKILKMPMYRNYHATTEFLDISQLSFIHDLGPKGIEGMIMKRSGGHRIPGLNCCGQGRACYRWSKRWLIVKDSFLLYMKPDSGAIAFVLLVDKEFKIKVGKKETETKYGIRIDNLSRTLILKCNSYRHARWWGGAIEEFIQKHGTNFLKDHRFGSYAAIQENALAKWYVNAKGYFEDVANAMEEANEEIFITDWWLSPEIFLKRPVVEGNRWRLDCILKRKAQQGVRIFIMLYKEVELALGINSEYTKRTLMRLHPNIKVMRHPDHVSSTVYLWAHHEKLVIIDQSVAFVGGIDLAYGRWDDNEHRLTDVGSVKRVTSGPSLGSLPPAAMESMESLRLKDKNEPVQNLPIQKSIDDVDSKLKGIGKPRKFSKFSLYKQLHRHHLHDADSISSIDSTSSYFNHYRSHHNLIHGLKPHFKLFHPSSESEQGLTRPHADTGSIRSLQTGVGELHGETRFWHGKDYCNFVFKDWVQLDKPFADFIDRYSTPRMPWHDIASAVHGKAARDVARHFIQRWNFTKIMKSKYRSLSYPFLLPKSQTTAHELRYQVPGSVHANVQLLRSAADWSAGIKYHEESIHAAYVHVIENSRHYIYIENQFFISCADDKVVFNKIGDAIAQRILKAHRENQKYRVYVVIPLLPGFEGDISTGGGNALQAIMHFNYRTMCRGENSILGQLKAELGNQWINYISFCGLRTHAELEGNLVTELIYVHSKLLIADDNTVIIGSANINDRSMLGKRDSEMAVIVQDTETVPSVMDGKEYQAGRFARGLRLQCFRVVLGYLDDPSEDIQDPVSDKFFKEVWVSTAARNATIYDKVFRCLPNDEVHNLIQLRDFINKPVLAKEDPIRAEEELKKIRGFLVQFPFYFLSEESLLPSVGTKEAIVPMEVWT
Phospholipase D1 (Homo sapiens), sequence (Q13393 whole entry, looked up): as above
As to `O=C(CCc1ccccc1)NCCN1CCC(n2c(=O)[nH]c3ccccc32)CC1`, the remaining activity was 76.1%.
To `C[C@@H](CN1CCC(n2c(=O)[nH]c3ccccc32)CC1)NC(=O)CSc1ccccc1` belongs 48.1% (active); to `O=C(NCCN1CCC(n2c(=O)[nH]c3ccccc32)CC1)C1C=Cc2ccccc2C1` (stereo unspecified), 33% (active); to `C[C@@H](CN1CCC(n2c(=O)[nH]c3ccccc32)CC1)NC(=O)c1ccco1`, 41.7% (active).
In the case of `O=C1c2ccccc2C(=O)N1CCN1CCC(n2c(=O)[nH]c3cc(Cl)ccc32)CC1` it was 107%; in that of `C[C@H](CN1CCC2(CC1)CNc1ccccc12)NC(=O)c1ccc2ccccc2c1`, 34.6% (active).
In the case of `C[C@@H](CN1CCC(n2c(=O)[nH]c3ccccc32)CC1)NC(=O)c1ccc(C(F)(F)F)cc1` it was 36.5% (active).
In the case of `O=C(Cc1ccc2ccccc2c1)NCCN1CCC(n2c(=O)[nH]c3ccccc32)CC1`, the remaining activity is 87.7%.
`C[C@@H](NC(=O)NCCN1CCC(n2c(=O)[nH]c3ccccc32)CC1)c1ccccc1`: the remaining activity is 131% and 118%.
In the case of `O=C(c1ccc(Cl)cc1)N1CCC(n2c(=O)[nH]c3cc(Cl)ccc32)CC1` it was 79.2%; in that of `C[C@@H](CN1CCC2(CCc3ccccc32)CC1)NC(=O)c1cnc2ccccc2c1`, 129%.
In the case of `C[C@@H](CN1CCC(n2c(=O)[nH]c3ccccc32)CC1)NC(=O)c1ccc[nH]1`, the remaining activity was 48.2% (active).
In the case of `O=c1[nH]c2ccccc2n1C1CCN(CCNS(=O)(=O)c2cc(Cl)ccc2Cl)CC1` it was 104%; in that of `Cc1ccc(C(=O)NCCN2CCN(c3ncccn3)CC2)cc1`, 84.2%.
To `CC(C)[C@@H](CN1CCC(n2c(=O)[nH]c3ccccc32)CC1)NC(=O)[C@@H]1C[C@H]1c1ccccc1` belongs 82.9%.
In the case of `Cn1c(C2CCN(CCN)CC2)nc2ccccc21` (tested in a mixture with another compound) it was 75%; in that of `O=c1[nH]c2ccccc2n1C1CCN(CCNS(=O)(=O)c2ccc(Cl)cc2)CC1`, 137%; in that of `O=c1[nH]c2ccccc2n1C1CCN(CCNS(=O)(=O)c2ccc(F)cc2)CC1`, 129%.
On to `C=CCCCCCCCCC(=O)NCCN1CCC(n2c(=O)[nH]c3ccccc32)CC1`, for which the remaining activity is 81.3%.
Regarding `Cc1cccc(C(=O)NCCN2CCC(n3c(=O)[nH]c4ccccc43)CC2)n1`, the remaining activity was 26.7% (active).
To `C[C@H](CN1CCC(n2c(=O)[nH]c3cc(Cl)ccc32)CC1)NC(=O)c1cc2ccccc2[nH]1` belongs 0.888% (active).
To `NC1(CN2CCC(n3c(=O)[nH]c4ccccc43)CC2)CCCC1` (tested in a mixture with another compound) belongs 86.8%; to `C[C@@H](CN1CCC(n2c(=O)[nH]c3ccc(F)cc32)CC1)NC(=O)c1ccc(F)cc1`, 16% (active); to `COc1cccc(N2CCN(CCNC(=O)c3ccc(F)cc3)CC2)c1`, 110%.
To `C[C@@H](CN1CCC(n2c(=O)[nH]c3ccccc32)CC1)NC(=O)CCc1ccc(F)cc1` belongs 53.9%; to `O=C(NCCN1CCC(n2c(=O)[nH]c3ccccc32)CC1)c1ccc(-c2ccccc2)o1`, 38.7% (active); to `O=C(NCCN1CCC(n2c(=O)[nH]c3ccccc32)CC1)c1cc2ccc3ccccc3c2c2ccccc12`, 76.6%.
Regarding `O=C(CCCN1CCC(O)(c2ccc(Cl)cc2)CC1)c1ccc(F)cc1`, the remaining activity was 80.1%.
To `O=C(NCCN1CCC(n2c(=O)[nH]c3ccccc32)CC1)NC(c1ccccc1)c1ccccc1` belongs 146%.
In the case of `O=C(NCCN1CCN(c2ccncc2)CC1)c1c2ccccc2cc2ccccc12` it was 183%.
In the case of `COc1cccc(N2CCN(CCNC(=O)c3ccc(C(F)(F)F)cc3)CC2)c1`, the remaining activity was 102%.
In the case of `O=C(NCCN1CCC(n2c(=O)[nH]c3ccccc32)CC1)C1CCCCCC1` it was 98.9%; in that of `O=C(NCCN1CCC(n2c(=O)[nH]c3ccccc32)CC1)c1cccc(F)n1`, 34% (active).
To `O=c1[nH]c2ccccc2n1C1CCN(CCNS(=O)(=O)c2cccc(C(F)(F)F)c2)CC1` belongs 111%; to `O=C(NCCN1CCN(c2ccncc2)CC1)c1cc2cc(F)ccc2[nH]1`, 162%.
In the case of `Cc1ccc(C(=O)NCCN2CCC(n3c(=O)[nH]c4cc(Br)ccc43)CC2)cc1` it was 3.74% (active).
